A short description of assay [1]: CEETOX_H295R_DOC: CeeTox H295R High-throughput Steroidogenesis Assay for DOC (AID 2283439; active = hit-call score of the fitted dose curve at least 0.9, where 1 is the maximum; inactive = score below 0.9). Conditions: actives raise or lower the signal. The essentials:
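H295R cells prestimulated 48 h with 10 uM forskolin, then exposed 48 h to test chemical (0.1% DMSO final). Medium 11-deoxycorticosterone measured by HPLC-MS/MS after MTBE extraction; bidirectional fit vs DMSO, viability checked by MTT in same wells.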

Assay [2] is described as follows: CEETOX_H295R_PROG: CeeTox H295R High-throughput Steroidogenesis Assay for Progesterone (PROG) (AID 2283442; active = hit-call score of the fitted dose curve at least 0.9, where 1 is the maximum; inactive = score below 0.9). As to conditions: actives raise or lower the signal. Put shortly:
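H295R human adrenal cells were prestimulated with 10 uM forskolin for 48 h, then exposed to test chemical (0.1% DMSO final) for 48 h. Medium progesterone was MTBE-extracted and quantified by HPLC-MS/MS, with bidirectional fitting against DMSO.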

A short description of assay [3]: CEETOX_H295R_MTT_cell_viability: Viability Assessment in the CeeTox HT-H295R MTT Assay (AID 2283718; active = hit-call score of the fitted dose curve at least 0.9, where 1 is the maximum; inactive = score below 0.9). Put shortly:
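MTT reduction (0.5 mg/ml, 4 h at 37 C; absorbance at 570 and 650 nm) gave viability as background-corrected percent change versus controls. H295R cells had 48 h forskolin (10 uM) prestimulation, then 48 h chemical exposure at 0.1% DMSO.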

Assay [4] addresses Bile acid receptor (Homo sapiens) (UniProt Q96RI1). In words: ATG_IR1_CIS: Attagene CIS-FACTORIAL HepG2 Assay for human Nuclear Receptor Subfamily 1 Group H Member 4 (NR1H4), IR1 submotif (AID 2282946; active = hit-call score of the fitted dose curve at least 0.9, where 1 is the maximum; inactive = score below 0.9). As to conditions: IR1 reporter transcription, actives raise or lower the signal. The essentials: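 Cells (human HepG2) carry transiently transfected cis-promoter reporter transcription units. Compounds are incubated 24 h, total RNA is reverse-transcribed and amplified, and labelled fragments are resolved by capillary electrophoresis. Curves use DMSO as baseline.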

For assay [5], the target named is rat Thyrotropin Releasing Hormone Receptor (TRH), Trhr (gene 25570) (UniProt Q01717). Description: NVS_GPCR_rTRH: NovaScreen (NVS) G Protein-Coupled Receptor Assay for rat Thyrotropin Releasing Hormone Receptor (TRH) (AID 2283329).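 Also: hit means lower bound tracer signal versus DMSO baseline.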 The essentials: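 Cell-free radioligand binding on rat forebrain membranes; bound tracer measured by filter-based scintillation counting 4 hours after dosing. Loss of signal versus DMSO baseline indicates displacement; primary screen at 25 uM in duplicate, actives then run in concentration series.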
Sequence of rat Thyrotropin Releasing Hormone Receptor (TRH), Trhr (gene 25570) (Q01717 whole entry, looked up): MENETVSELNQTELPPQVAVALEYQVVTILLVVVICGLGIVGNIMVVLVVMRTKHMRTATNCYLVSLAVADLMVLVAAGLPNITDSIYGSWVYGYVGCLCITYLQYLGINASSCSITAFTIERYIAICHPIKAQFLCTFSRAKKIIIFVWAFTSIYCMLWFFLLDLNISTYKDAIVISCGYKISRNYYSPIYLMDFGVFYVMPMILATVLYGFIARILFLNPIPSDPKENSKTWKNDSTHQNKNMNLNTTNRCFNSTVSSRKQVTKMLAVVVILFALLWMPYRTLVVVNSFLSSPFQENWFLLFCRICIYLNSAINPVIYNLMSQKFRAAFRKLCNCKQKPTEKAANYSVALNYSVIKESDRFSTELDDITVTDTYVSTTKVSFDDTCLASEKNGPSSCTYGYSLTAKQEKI

In assay [6] the target is human Peroxisome Proliferator-activated Receptor alpha (PPARa), PPARA (gene 5465) (UniProt Q07869). In words: NVS_NR_hPPARa: NovaScreen (NVS) Nuclear Receptor Binding Assay for human Peroxisome Proliferator-activated Receptor alpha (PPARa) (AID 2283359).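 Also: activity means loss of TR-FRET signal versus DMSO baseline.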 Put shortly:
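Chemicals were first screened in duplicate at 25 uM, and active ones were retested across concentration series. Binding was monitored by TR-FRET one hour after dosing, with decreased signal against DMSO counted as activity.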

In assay [7] the target is Bile acid receptor (Homo sapiens) (UniProt Q96RI1). Description: OT_FXR_FXRSRC1_0480: Odyssey Thera (OT) 8-hour HEK293T Protein-Complementation Assay for Farnesoid X receptor/SRC-1 Co-activator (AID 2283383). The essentials:
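HEK293T protein-fragment complementation assay: FXR and SRC-1 coactivator are fused to reporter fragments, and their interaction restores a fluorescent reporter. Readout was taken 8 h after dosing, with gain of signal fit relative to DMSO.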

Assay [8] is described as follows: STM_H9_NormalizedViability: Cytotoxicity Assessment at 120 hours in the Stemina devTOX quickPredict H9 human embryonic stem cell (hESC)-based Assay (AID 2283784). Put shortly: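 Pluripotent H9 hESCs were exposed, with chemical and media replaced every 24 h. Viability was read by CellTiter-Fluor fluorescence, background-corrected and normalized to the 0.1% DMSO neutral control per plate. Loss of signal was fitted.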

Assay [9] in a line: CPHEA_Stoker_NIS_Cytotoxicity: Cytotoxicity Assessment for CPHEA's Radioactive Iodide Uptake (RAIU) Assay for Sodium/Iodide Symporter (NIS) Inhibition, Stoker and Laws Labs (AID 2283897). The essentials: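 hNIS-HEK293T-EPA human kidney cells were exposed for 2 hours at room temperature to test chemicals (0.001–100uM, 0.5% final DMSO) in HEPES-buffered HBSS, pH 7.4. Viability was read as ATP content by luciferase bioluminescence, loss of signal versus DMSO.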

A short description of assay [10]: CCTE_Deisenroth_5AR_NBTE_donor: CCTE's 5alpha-reductase NanoBRET Target Engagement Assay […], Deisenroth Lab (AID 2284319; active = hit-call score of the fitted dose curve at least 0.9, where 1 is the maximum; inactive = score below 0.9). As to conditions: actives raise or lower the signal. Put shortly:
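Donor NanoLuc luminescence at 460-20 nm is the read-out, serving artifact detection. Transiently expressed SRD5A2-NanoLuc in HEK293T; 5 h total chemical exposure, testosterone tracer added for the final 2 h; fitting bidirectional relative to DMSO baseline.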
(Bioluminescence resonance energy transfer reports proximity on the nanometre scale.)

Assay [11] in a line: CCTE_Deisenroth_5AR_NBTE_acceptor: CCTE's 5alpha-reductase NanoBRET Target Engagement Assay - Autofluorescence Screen, Deisenroth Lab (AID 2284321; active = hit-call score of the fitted dose curve at least 0.9, where 1 is the maximum; inactive = score below 0.9;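 also: compound fluorescence in the acceptor channel under 460 nm excitation flags autofluorescence artifacts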). As to conditions: actives raise or lower the signal. Put shortly: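 HEK293T cell-based NanoBRET assay read 5 h after dosing; this acceptor channel serves as an autofluorescence artifact screen. Chemicals at nominal 100 uM were scanned in three independent runs (n=3), excitation 460 nm. Fitting was bidirectional versus DMSO baseline.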

Another assay concerns SRD5A2 (gene 6716). Description: CCTE_Deisenroth_5AR_NBTE_ratio: CCTE's 5alpha-reductase NanoBRET Target Engagement Assay - Ratio, Deisenroth Lab (AID 2284322; active = hit-call score of the fitted dose curve at least 0.9, where 1 is the maximum; inactive = score below 0.9). As to conditions: actives raise or lower the signal. The essentials: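 HEK293T transiently expressing SRD5A2-NanoLuc; cells exposed to chemical (8-point, 10 nM - 29.9 uM) for 5 h total, testosterone tracer added for final 2 h. NanoBRET acceptor/donor ratio (650/460 nm), bidirectional fit vs DMSO.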

Another assay has as its system SERPINA7 (gene 6906). In words: CCTE_GLTED_hTBG: CCTE's human Thyroxine-binding Globulin (TBG) Inhibition Assay, Great Lakes Toxicology and Ecology Division (GLTED) Lab (AID 2284343).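 Also: active chemicals lower fluorescence versus DMSO baseline by displacing probe.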 Put shortly: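 Human TBG incubated 2 h with test chemical; displacement of ANSA probe read by fluorescence, 380 nm excitation/475 nm emission. Loss of signal relative to DMSO.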
The test system of a further assay is TTR (gene 7276). In words: CCTE_GLTED_hTTR_0.125uM: CCTE's human Transthyretin (hTTR) Inhibition Assay, with 0.125uM TTR, Great Lakes Toxicology and Ecology Division (GLTED) Lab (AID 2284431; active = hit-call score of the fitted dose curve at least 0.9, where 1 is the maximum; inactive = score below 0.9). The essentials: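 Cell-free displacement of the fluorescent probe ANSA from human TTR (0.125uM) after 2 h incubation with test chemical. Fluorescence read at 380 nm excitation/475 nm emission; loss of signal fitted relative to DMSO baseline.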

The target of assay [12] is human Phosphodiesterase 10 (PDE10), PDE10A (gene 10846) (UniProt Q9Y233). In words: NVS_ENZ_hPDE10: NovaScreen (NVS) Enzymatic Assay for human Phosphodiesterase 10 (PDE10) (AID 2283195). Put shortly: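 PDE10A, cell-free; 1 h incubation; fluorescence intensity + electrophoretic mobility shift separating substrate/product; DMSO = baseline; 25 uM duplicate primary, CRC up to 50 uM.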
Sequence of human Phosphodiesterase 10 (PDE10), PDE10A (gene 10846) (Q9Y233 whole entry, looked up): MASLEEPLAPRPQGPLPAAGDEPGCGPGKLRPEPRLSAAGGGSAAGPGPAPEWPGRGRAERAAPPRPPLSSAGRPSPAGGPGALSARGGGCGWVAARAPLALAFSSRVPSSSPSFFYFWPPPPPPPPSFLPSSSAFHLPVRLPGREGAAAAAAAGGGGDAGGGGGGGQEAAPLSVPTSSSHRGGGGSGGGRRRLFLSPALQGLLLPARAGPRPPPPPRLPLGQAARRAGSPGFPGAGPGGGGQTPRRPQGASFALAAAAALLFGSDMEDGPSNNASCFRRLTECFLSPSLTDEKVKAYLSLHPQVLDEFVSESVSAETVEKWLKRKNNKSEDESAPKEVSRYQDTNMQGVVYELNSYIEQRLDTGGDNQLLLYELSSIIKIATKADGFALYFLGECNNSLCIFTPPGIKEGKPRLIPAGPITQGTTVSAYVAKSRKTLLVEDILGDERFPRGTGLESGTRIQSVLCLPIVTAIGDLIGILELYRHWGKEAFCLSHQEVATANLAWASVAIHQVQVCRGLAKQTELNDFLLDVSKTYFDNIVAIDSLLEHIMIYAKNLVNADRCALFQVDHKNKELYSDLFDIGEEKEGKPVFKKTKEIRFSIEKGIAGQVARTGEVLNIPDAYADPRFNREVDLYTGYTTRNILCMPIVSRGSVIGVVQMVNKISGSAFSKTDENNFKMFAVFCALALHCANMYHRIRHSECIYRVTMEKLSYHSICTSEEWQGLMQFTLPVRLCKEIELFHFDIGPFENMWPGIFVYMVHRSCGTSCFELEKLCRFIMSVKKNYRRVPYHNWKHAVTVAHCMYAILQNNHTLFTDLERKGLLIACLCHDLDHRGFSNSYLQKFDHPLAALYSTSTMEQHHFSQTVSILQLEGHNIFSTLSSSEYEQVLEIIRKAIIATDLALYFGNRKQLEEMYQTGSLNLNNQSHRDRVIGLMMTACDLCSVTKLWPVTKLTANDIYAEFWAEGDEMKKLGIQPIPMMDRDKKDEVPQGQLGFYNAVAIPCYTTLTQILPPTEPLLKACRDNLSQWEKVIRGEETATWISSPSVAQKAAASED

Assay [13] addresses sheep Cyclooxygenase-1 (Cox1), PTGS1 (gene 443551) (UniProt P05979). Description: NVS_ENZ_oCOX1: NovaScreen (NVS) Enzymatic Assay for sheep Cyclooxygenase-1 (Cox1) (AID 2283239).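 Also: actives reduce cyclooxygenase activity so potencies are for inhibitors.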 The essentials: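 Cell-free colorimetric assay of enzyme activity in a native extract of ovine seminal vesicles. Absorbance was read 0.66 hour after compound addition. Loss of signal relative to the DMSO negative control was scored, with actives from the 25 uM duplicate primary screen retested in concentration series.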

The nature of assay [14]: ATG_DR4_LXR_CIS: Attagene CIS-FACTORIAL HepG2 Assay for human Liver X Receptor (LXR), DR4 submotif (AID 2282929; active = hit-call score of the fitted dose curve at least 0.9, where 1 is the maximum; inactive = score below 0.9). As to conditions: HepG2 Attagene DR4 cis-reporter, mRNA transcription; actives raise or lower the signal. Put shortly: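 Readout: reporter transcript fluorescence after RT-PCR and capillary electrophoresis, fitted bidirectionally against DMSO controls. Human HepG2 liver cells carried transiently transfected multiplexed reporter constructs; endogenous transcription factor activity measured 24 h post-dosing.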

Assay [15] deals with Aryl hydrocarbon receptor (Homo sapiens) (UniProt P35869). In words: ATG_Ahr_CIS: Attagene CIS-FACTORIAL HepG2 Assay for human Aryl Hydrocarbon Receptor (Ahr) (AID 2282930; active = hit-call score of the fitted dose curve at least 0.9, where 1 is the maximum; inactive = score below 0.9). As to conditions: HepG2 AhR cis-factorial reporter transcription; actives raise or lower the signal. Put shortly:
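Reporter mRNA levels, quantified by RT-PCR and fluorescent capillary electrophoresis, reflect endogenous AhR transcriptional activity in HepG2 cells carrying transfected cis-promoter reporter constructs. Readout at 24 h post-dose; gain or loss fitted against DMSO baseline.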

Assay [16] has as its target Estrogen receptor (Homo sapiens) (UniProt P03372). In words: ATG_ERa_TRANS: Attagene TRANS-FACTORIAL HepG2 Assay for human Estrogen Receptor alpha (ERa) (AID 2282970). As to conditions: HepG2 Attagene TRANS ERa GAL4 reporter, mRNA. Put shortly:
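HepG2 cells transiently transfected with multiplexed GAL4-UAS reporter units; ERa activity read via exogenous chimeric NR-Gal4 protein. After 24 hour compound exposure, reporter mRNA measured by RT-PCR with 6-FAM labelling and capillary electrophoresis; gain-of-signal fitted relative to DMSO.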

The target in assay [17] is human Norepinephrine Transporter (NET), SLC6A2 (gene 6530) (UniProt P23975). Description: NVS_TR_hNET: NovaScreen (NVS) Transporter Assay for human Norepinephrine Transporter (NET) (AID 2283377).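 Also: cell-free membrane protein extracted from CHO cells expressing human NET; displacement of radioligand from human NET seen as loss of scintillation signal.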 Put shortly:
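Scintillation counts of filter-retained radioligand served as the readout, taken 1 h post-dosing in a cell-free CHO-derived system. Test chemicals ran first at 25 uM in duplicate; confirmed hits were retested across concentrations.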

Records with an inconclusive call do not appear. Calls of active or inactive are those of the source. The calls were made as follows, unless noted: active = hit-call score of the fitted dose curve at least 0.9, where 1 is the maximum; inconclusive = response in the unintended direction; inactive = score below 0.9.

Sequence of Bile acid receptor (Homo sapiens) (Q96RI1 whole entry, looked up, the tested form may be a part): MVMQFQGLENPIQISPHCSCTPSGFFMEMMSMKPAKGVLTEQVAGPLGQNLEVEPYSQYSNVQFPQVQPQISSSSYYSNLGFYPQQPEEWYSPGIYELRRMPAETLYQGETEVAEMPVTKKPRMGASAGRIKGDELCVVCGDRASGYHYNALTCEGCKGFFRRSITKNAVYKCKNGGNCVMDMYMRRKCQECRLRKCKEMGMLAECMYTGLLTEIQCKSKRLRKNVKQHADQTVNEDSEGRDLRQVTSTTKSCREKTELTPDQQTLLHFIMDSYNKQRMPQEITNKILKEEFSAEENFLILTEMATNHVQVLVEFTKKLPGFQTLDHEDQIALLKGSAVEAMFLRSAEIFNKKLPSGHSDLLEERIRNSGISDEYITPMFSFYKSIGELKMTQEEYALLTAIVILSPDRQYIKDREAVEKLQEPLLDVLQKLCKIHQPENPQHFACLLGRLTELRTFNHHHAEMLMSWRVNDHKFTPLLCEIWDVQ
Sequence of Estrogen receptor (Homo sapiens) (P03372 whole entry, looked up, the tested form may be a part): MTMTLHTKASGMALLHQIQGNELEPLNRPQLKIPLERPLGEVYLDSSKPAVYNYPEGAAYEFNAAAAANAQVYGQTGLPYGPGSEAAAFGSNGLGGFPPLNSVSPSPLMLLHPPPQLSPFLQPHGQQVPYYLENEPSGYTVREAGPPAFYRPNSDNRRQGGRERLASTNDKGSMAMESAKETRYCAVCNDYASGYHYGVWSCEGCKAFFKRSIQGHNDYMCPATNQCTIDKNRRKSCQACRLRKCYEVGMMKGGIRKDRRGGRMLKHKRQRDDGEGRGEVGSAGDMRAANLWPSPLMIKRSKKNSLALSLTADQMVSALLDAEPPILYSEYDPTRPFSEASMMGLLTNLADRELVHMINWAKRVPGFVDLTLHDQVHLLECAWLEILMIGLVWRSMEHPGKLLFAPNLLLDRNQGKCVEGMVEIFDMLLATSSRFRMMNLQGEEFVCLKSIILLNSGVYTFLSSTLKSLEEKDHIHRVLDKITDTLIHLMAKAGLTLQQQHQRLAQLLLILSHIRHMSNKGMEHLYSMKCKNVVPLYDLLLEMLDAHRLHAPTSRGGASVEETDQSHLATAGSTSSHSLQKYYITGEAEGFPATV
Sequence of human Norepinephrine Transporter (NET), SLC6A2 (gene 6530) (P23975 whole entry, looked up): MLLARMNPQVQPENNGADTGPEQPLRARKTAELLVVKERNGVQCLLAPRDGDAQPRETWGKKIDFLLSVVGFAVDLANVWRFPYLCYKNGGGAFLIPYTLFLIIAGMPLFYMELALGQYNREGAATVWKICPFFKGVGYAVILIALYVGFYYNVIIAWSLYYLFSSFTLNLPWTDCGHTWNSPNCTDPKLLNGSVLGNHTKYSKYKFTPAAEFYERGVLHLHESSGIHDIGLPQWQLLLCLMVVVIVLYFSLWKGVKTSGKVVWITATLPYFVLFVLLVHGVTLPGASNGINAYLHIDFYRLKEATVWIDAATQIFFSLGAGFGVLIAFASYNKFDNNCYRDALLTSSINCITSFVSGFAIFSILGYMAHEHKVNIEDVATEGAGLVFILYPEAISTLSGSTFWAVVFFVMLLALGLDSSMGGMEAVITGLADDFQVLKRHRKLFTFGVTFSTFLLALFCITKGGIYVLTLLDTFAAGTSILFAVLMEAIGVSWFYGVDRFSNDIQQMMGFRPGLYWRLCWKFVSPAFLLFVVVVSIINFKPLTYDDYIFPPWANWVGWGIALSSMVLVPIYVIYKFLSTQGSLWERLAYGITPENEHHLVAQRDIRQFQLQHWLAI
Sequence of Aryl hydrocarbon receptor (Homo sapiens) (P35869 whole entry, looked up): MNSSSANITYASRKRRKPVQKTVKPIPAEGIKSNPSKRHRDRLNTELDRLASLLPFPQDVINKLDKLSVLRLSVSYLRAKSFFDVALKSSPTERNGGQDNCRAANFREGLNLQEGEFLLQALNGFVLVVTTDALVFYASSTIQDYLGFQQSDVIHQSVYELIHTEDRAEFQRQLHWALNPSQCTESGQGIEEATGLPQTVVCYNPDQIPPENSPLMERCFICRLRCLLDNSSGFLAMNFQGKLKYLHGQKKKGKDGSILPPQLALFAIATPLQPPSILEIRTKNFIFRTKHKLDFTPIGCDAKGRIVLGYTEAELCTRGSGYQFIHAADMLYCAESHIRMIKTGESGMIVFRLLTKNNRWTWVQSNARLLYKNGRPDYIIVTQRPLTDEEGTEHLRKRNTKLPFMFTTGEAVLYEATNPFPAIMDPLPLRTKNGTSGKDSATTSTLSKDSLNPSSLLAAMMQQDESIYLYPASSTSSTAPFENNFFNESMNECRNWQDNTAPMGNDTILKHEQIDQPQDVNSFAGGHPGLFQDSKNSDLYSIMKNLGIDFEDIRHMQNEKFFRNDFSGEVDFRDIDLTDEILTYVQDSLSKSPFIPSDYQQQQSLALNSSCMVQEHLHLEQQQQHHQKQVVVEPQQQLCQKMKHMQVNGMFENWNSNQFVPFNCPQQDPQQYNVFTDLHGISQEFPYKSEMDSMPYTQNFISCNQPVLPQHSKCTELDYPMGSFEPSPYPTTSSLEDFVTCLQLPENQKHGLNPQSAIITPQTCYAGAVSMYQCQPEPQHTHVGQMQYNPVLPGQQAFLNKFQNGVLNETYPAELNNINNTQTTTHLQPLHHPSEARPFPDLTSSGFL
Sequence of sheep Cyclooxygenase-1 (Cox1), PTGS1 (gene 443551) (P05979 whole entry, looked up): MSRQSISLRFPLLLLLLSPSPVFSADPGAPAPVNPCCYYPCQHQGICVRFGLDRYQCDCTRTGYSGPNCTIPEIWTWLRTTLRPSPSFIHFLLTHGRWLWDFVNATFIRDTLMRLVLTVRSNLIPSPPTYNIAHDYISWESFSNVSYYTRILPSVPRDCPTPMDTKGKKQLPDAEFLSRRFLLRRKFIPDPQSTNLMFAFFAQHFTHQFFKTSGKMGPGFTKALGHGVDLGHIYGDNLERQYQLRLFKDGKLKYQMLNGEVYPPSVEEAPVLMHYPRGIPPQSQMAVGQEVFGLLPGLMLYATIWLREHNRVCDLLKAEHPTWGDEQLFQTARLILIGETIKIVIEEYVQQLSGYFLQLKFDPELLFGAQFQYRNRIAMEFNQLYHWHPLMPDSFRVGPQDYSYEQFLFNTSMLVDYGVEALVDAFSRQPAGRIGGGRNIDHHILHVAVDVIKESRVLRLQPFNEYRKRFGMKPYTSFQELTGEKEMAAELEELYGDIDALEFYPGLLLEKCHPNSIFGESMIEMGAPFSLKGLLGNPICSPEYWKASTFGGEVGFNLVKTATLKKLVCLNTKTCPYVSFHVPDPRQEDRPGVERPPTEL

For the compound `CCO[Si](CCCN)(OCC)OCC`, the compound was classed as inactive in [1], in [2] and in assay [3].
By AC50 is commonly meant the concentration at which the activity in the assay is half-maximal. Take `CCCCCC[C@@H](O)C/C=C\CCCCCCCC(=O)O`: the AC50 is 149 µM (active) in [4]; 36.8 µM (active) in assay [6]; 74.3 µM (active) in assay [7]; 41.4 µM (active) in the assay on SERPINA7 (gene 6906); 10.8 µM (active) in the assay on TTR (gene 7276). For the same compound, the outcome (in [5]; in [8]; in [9]; in assay [10]; in assay [11]; with SRD5A2 (gene 6716)) was inactive.
As to `C[N+](C)(C)CC(=O)[O-]`, the outcome in assay [12] and in assay [13] was inactive.
Consider `COc1ccc2ccccc2c1`, for which the compound was called inactive in [14], in assay [15] and in assay [16]. Moreover, the AC50 in assay [17] is 25 µM (active).

These data come from PubChem BioAssay (EPA / NIEHS).
